Laboratory results from the supplement of paper PMC6555819.

What follows are sequences tested on VDR:RXRa (NR concentration 270 nM, RXRa partner concentration 90 nM) (assay: PBM binding z-score (relative to random genomic background probes); higher = stronger binding; sequences stand for … in GC…GCGATTGACAGCGTAGAATGAAGG).
Description: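 Protein-binding microarray (Agilent 4x180K custom design, double-stranded 60-nt probes: 5' GC cap, 34-nt variable region, 24-nt constant primer region; full probe sequence given). Purified or IVT nuclear receptor:RXRα heterodimers (3:1 NR:RXRα, mostly 270:90 nM) or homodimers were incubated for 1 h in PBS with 2% milk and no ligand, then detected with Alexa488 antibodies. Fluorescence from o1-orientation probes (~5 replicates averaged) was converted to z-scores against 500 random hg19 background probes. Variable regions are seed direct-repeat (DR0–DR5) sites, all their single-nucleotide variants and half-site ablations.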
For TCTAGCAGGCCAGAGGGTCACGCAAGAGGTACGG, the PBM binding z-score was 2.52. With TCGAGTAGGTTATTCGGGGCATTCAGCCAACATA the PBM binding z-score was 4.03. ACATGTAGGTTAAGGGTCATTCAGGTTGGTTCGC showed a PBM binding z-score of 5.84. ACTTACTGGTCAACGAGGTTATAGCACGCGTATA gave a PBM binding z-score of 5.15. Sequence TCTATGAGTTGATTAGGGCAACCGAAACAGCGGA has a PBM binding z-score of 0.54. ATACCAAGGTGATCGGGAGGTCGTTGATACTAAC gave a PBM binding z-score of 2.58. CAAACTAGGTCAAAGGTAAAAGTCGAGCCAACCA gave a PBM binding z-score of 2.98. For TCGAGTAGGCTAGTCGGGGCATTCAGCCAACATA, the PBM binding z-score was -0.402. With GCTATTAGTTGAAAGAGCAACCGAATGATTCTCG the PBM binding z-score was -0.419. TCTTGTAGATCAATAGAGGTTACGAAAGTGCGCT showed a PBM binding z-score of 2.15. Work on CGTCCAAGGTCGAGGTCAGTGAAAGAGACTCGAA yielded a PBM binding z-score of 3.73. For ACTAGTTGGTCAGCTGAGGTCCCACACAATTCGG, the PBM binding z-score was -0.0724. Sequence ATATGTAGGTTAGATGGGGTCATTCAGACTAGGC has a PBM binding z-score of 6.54. TGAATGAGGTTAAAAGATCAGGGAACGTTGCAAA gave a PBM binding z-score of 1.45. Work on GCGACTGGCGCATCAGCAGGTTACCATAACTTAA yielded a PBM binding z-score of -0.625. CCGACTGGGGCAAGGTTACGATAACGCACAGCCA was tested, and the PBM binding z-score was 0.0294. In the case of ATCTCTAGGTAAAGTTCAGTGGAAGATCGATAGA, the PBM binding z-score is reported as 1.44. Work on CCTTACGGGTCAAGGTTAGAGCACGGGTGGTACG yielded a PBM binding z-score of 3.08. For CCAGACAGGTGAGAAGGTAACTCGGCCTCGATTA, the PBM binding z-score was -0.138. Work on TCTTGTAGATCAGCAGCTTAAGAAAGCTGGCCAA yielded a PBM binding z-score of -0.232. AATACAGGGTCAGTAGGCCAGAGTAGGTACGAAT gave a PBM binding z-score of 2.65. Sequence CCGACTGGGGCAGAAAGGTCACCATACCATCCGG has a PBM binding z-score of 4.43. CCGACTGGGGCAAAGGTTAACATACTCAGTACGA was tested, and the PBM binding z-score was 2.2. AGAATGAGGTTATTCAGATCAGGGAATTGCGGTC was tested, and the PBM binding z-score was 2.7. Sequence CGTCCAAGGTCAAAGGTCAGTGAGGAGATGACGG has a PBM binding z-score of 6.92. In the case of TCATATAGGTAAAAGTTGAAAGTCGGTGTGGTAA, the PBM binding z-score is reported as 1.21. Work on TCATATAGGTAAAAGGTTAAAGTCGGTGTGGTAA yielded a PBM binding z-score of 2.73. In the case of CGGCCAAGGTCAGAGAGGTCAGTGAATGCCGAGT, the PBM binding z-score is reported as 7.41. GATACAGGGTCAGCTAGAGGCCAGATTATGGAAA was tested, and the PBM binding z-score was 3.57. Work on ACTAGTTGGTCAGCTGAGGTCACGCACAATTCGG yielded a PBM binding z-score of 5.09. ACTATTAGTTGACTTAGGGCAACCGCTACGACGC gave a PBM binding z-score of 0.319. In the case of ACTGTTAGTTGAGACGAGGGCAACCGATAGGTTG, the PBM binding z-score is reported as 0.595. In the case of CCGACTAGGGCAAGGTTACCATAACGCACAGCCA, the PBM binding z-score is reported as 0.178. Sequence CCTATTAGTTGACCATAAGGGCGACCGAAGCTCG has a PBM binding z-score of 0.426. In the case of GGAACGACGGCAAAGTTGATAGCATCTGTCGACG, the PBM binding z-score is reported as -0.538. CAGCCTAGGGCAGGGCCAGTATAGGAGGAACGTT gave a PBM binding z-score of -0.885. Sequence TAGCCTAGGTCATTCAGGGGCCATTATAGAAAGC has a PBM binding z-score of 4.23. In the case of CCTAGTTGGTAAAGGTCACACACGCTATAGGTAC, the PBM binding z-score is reported as 4.9. Sequence TTACCAAGGTGAGCTGAGGTCGTTGAGCCAACTC has a PBM binding z-score of 4.29. ATACCAAGGTGATCGTGAGGACGTTGATACTAAC was tested, and the PBM binding z-score was 0.664.
